Experimental data as given in PubChem BioAssay (NCI).
About 79,000 compounds went through this panel and 15% of them were active in at least one assay; those are over-represented in the sample as a whole. Calls of active or inactive are those of the source. No stated cut-off is given here; in the data, active means growth inhibition above about 70%; inactive means the rest.

Legend:
[1] = NCI Yeast Anticancer Drug Screen. Data for the rad50 strain (AID 155);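 further: 0% = growth of vehicle-only cultures of the same strain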; conditions: S. cerevisiae rad50 strain growth inhibition; at 50.0 µM; stronger effect = higher value
Method in brief: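 Readout: growth inhibition relative to vehicle-treated cultures. Compound exposure was carried out in a genetically defined yeast strain deficient in DNA damage repair.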

[2] = NCI Yeast Anticancer Drug Screen. Data for the mec2-1 strain (AID 157); conditions: S. cerevisiae mec2-1 strain, at 50.0 µM, stronger effect = higher value
Method in brief: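 Readout is yeast growth inhibition, normalised to vehicle-treated controls, in the mec2-1 strain exposed to compound.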

[3] = NCI Yeast Anticancer Drug Screen. Data for the sgs1 mgt1 strain (AID 161);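 further: 0% = growth of cultures given vehicle only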; conditions: S. cerevisiae sgs1 mgt1 strain, at 50.0 µM, stronger effect = higher value
Method in brief: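 Yeast cells carrying a defined DNA-repair defect were exposed to test compounds. Growth inhibition was measured relative to vehicle-treated controls.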

[4] = NCI Yeast Anticancer Drug Screen. Data for the cln2 rad14 strain (AID 165);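 further: 0% = growth equal to vehicle treated cultures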; conditions: S. cerevisiae cln2 rad14 strain, at 50.0 µM, stronger effect = higher value
Method in brief: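 Relative to vehicle controls, growth inhibition of compound-treated cln2 rad14 yeast was recorded.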

[5] = NCI Yeast Anticancer Drug Screen. Data for the bub3 strain (AID 167); conditions: S. cerevisiae bub3 mutant strain, at 50.0 µM, stronger effect = higher value
Method in brief: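 Readout: yeast growth inhibition, expressed relative to vehicle-only wells. The test organism is a mutant strain from a panel with lesions in DNA repair or checkpoint genes.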

[6] = NCI Yeast Anticancer Drug Screen. Data for the mlh1 rad18 strain (AID 175); conditions: S. cerevisiae mlh1 rad18 strain growth inhibition; at 50.0 µM; stronger effect = higher value
Method in brief: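 Test agents were incubated with a yeast strain of defined genotype (DNA damage repair defect). Inhibition of growth was derived by comparison with vehicle-exposed cultures.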

Measured: growth inhibition

CSC(=NCCN=C(NS(=O)(=O)c1ccc(Cl)cc1)SC)NS(=O)(=O)c1ccc(Cl)cc1
inactive: [1] 5.95% | [2] -5.3% | [3] 7.15% | [4] 1.5% | [5] 4.15% | [6] 5.8%

CN(C)N=Nc1cccc(Cl)c1
inactive: [1] 25.9% | [2] 0.6% | [3] 10.3% | [4] 16.2% | [5] 8.8% | [6] 14.2%

CC(C)CC(CC(C)C)OC(=O)Nc1ccccc1
inactive: [1] -1% | [2] 17.3% | [3] 9.05% | [4] 33.6% | [5] 30.1% | [6] 25.9%

CCOc1ccccc1OCC
inactive: [1] 25.1% | [2] -27.2% | [3] -25.9% | [4] 12.3% | [5] -11.2% | [6] 21.2%

CCc1nc(N)nc(N)c1-c1ccc(OC)c(N)c1
inactive: [1] 22.4% | [2] 28.1% | [3] 22.6% | [4] 35.7% | [5] 13.6% | [6] 43.4%

CCOC(=O)c1[nH]c(CC(=O)O)c(C(=O)O)c1C
inactive: [1] 15.7% | [2] 26.4% | [3] 24.4% | [4] 0.4% | [5] 16.4% | [6] 15.2%

CCC(Br)C(=O)Nc1ccccc1C (stereo not given)
inactive: [1] 27% | [2] 3.25% | [3] 6.75% | [4] -14.2% | [5] 20.6% | [6] 0.4%

O=C(NC(Nc1ccc(F)cc1)(C(F)(F)F)C(F)(F)F)C(C(F)(F)F)C(F)(F)F
active: [1] 87.4% | [2] 88.6% | [3] 91.8% | [4] 92.2% | [5] 90.7% | [6] 93.2%

CC(=O)C1CCC2C3CCC4CC5(CCC4(C)C3C(=O)CC12C)NC(C(=O)O)CS5 (stereo not given)
inactive: [1] 2.25% | [2] 3.4% | [3] 5.85% | [4] -6.25% | [5] -0.6% | [6] -1.35%

CN1C(=O)C(O)CC1c1ccccc1C(F)(F)F (stereo not given)
inactive: [1] 11.7% | [2] 4.2% | [3] 31.2% | [4] 17.9% | [5] 5.05% | [6] -30.6%
